Screens: PubChem, Sanford-Burnham Center for Chemical Genomics
SENP8 block-1: SENP8 (human) protease inhibition; Q96LD8; recombinant SENP8, Nedd8 substrate fluorescence; inhibition, % at 20 µM; 360,000 tested, 0.64% active; AID 602440; in the data active means inhibition mostly above about 40%, no sharp cut-off; inactive means mostly below about 27%
TRAIL sens C8: sensitizes caspase-8 expressing cells to TRAIL | NB7+C8 cells + TRAIL, ATPlite viability luminescence | inhibition (viability loss, TRAIL sensitization), % at 10 µM | 360,000 tested, 1% active;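 active means compounds causing at least 50% loss of cell viability in the single-dose screen, relative to plate controls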
SENP7 inh: inhibitors of human SENP7 protease; Q9BQF6; recombinant SENP7, Z-RLRGG-aminoluciferin luminescence, 40 min; inhibition, % at 5 µM; 330,000 tested, 1.5% active;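 active means inhibition above about 50% at the single test dose, limit read from the data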;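 further: plate controls were DMSO with enzyme for no effect and no enzyme buffer wells for full effect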
Target sequence (Q9BQF6 706-1050 limits assumed): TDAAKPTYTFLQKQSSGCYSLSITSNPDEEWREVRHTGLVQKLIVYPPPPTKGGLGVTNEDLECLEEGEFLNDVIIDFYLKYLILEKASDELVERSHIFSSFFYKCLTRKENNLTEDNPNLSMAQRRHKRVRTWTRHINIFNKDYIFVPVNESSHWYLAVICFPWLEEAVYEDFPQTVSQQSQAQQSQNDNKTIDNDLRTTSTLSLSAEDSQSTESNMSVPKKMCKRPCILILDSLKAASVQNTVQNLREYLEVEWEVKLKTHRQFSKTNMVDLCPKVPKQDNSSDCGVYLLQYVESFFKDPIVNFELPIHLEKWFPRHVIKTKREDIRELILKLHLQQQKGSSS
PPC-1+TRAIL kill: PPC-1 cancer cell killing with TRAIL present; AID 1443; 220,000 tested, 0.41% active; cell killing (% activity), % at 4 µM or 5 µM; PPC-1 cells + TRAIL, ATPLite viability luminescence;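 active means cell killing above 50% in the first pass at 4 µM, then a duplicate retest at 5 µM averaging 50% or more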;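 further: plate controls were cells with TRAIL plus DMSO for no effect and medium-only wells lacking cells for full effect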
SENP6 inh: SENP6 protease inhibition; Recombinant SENP6 catalytic domain, aminoluciferin luminescence; inhibition, % at 10 µM; 330,000 tested, 1.8% active; AID 2599;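 active means inhibition above about 50% at the single tested dose, limit read from the data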;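 further: plate controls were DMSO wells with enzyme for no effect and DMSO wells lacking enzyme for full effect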
SENP8 block-2: SENP8 protease inhibition | Q96LD8 | purified SENP8, Z-RLRGG-aminoluciferin cleavage, luminescence | inhibition, % at 10 µM | 330,000 tested, 1.2% active; in the data active means inhibition above about 50%
SENP8 conf: human SENP8 inhibition, confirmed. shares compounds with SENP7 inh. Recombinant SENP8, Z-RLRGG-aminoluciferin luminescence, 60 min. inhibition, % at 12.5 µM. 6,200 tested, 40% active. AID 488912;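 active means mean inhibition across replicates above about 50%, limit read from the data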
SENP6 confirm: human SENP6 inhibition, confirmed; shares compounds with SENP7 inh; recombinant SENP6, Z-RLRGG-aminoluciferin luminescence; inhibition, % at 12.5 µM; 6,200 tested, 58% active; AID 488915
SENP7 conf: confirmation of human SENP7 protease inhibitors; shares compounds with SENP7 inh; recombinant SENP7, Z-RLRGG-aminoluciferin luminescence, 40 min; inhibition, % at 12.5 µM; 6,200 tested, 69% active; AID 488917
Casp3 SENP sel: inhibits human caspase-3 in SENP selectivity test | shares compounds with SENP7 inh | purified caspase-3, Z-DEVD-aminoluciferin luminescence, 60 min | inhibition, % at 12.5 µM | 6,200 tested, 60% active | AID 488918;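 active means mean inhibition above about 50%, limit read from the data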;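 further: plate controls were enzyme with DMSO for no effect and wells without caspase-3 for full effect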
Luc interf: luminescence interference (SENP counter-screen). inhibition, % at 12.5 µM. shares compounds with SENP7 inh. 6,200 tested, 39% active. AID 488919. Pre-incubated SENP8/Z-RLRGG-aminoluciferin, luciferase luminescence interference;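 active means mean inhibition above about 50% when retested at one dose, limit read from the data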;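 further: plate controls were DMSO wells with completed reaction for no effect and substrate without enzyme for full effect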
The depositor's hits bear a star; i = inactive; . = not tested or not shown. Shown are actives, neighbours in structure and some others; about 3% of the full set was active somewhere.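 How the source made its calls, unless noted: active means mean inhibition above about 50% in the one-dose retest (limit read from the data); inactive means the rest.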

SMILES	SENP8 block-1	TRAIL sens C8	SENP7 inh	PPC-1+TRAIL kill	SENP6 inh	SENP8 block-2	SENP8 conf	SENP6 confirm	SENP7 conf	Casp3 SENP sel	Luc interf
Cc1cc(C)c(NC(=O)C2CCCCN2C)c(C)c1 (stereo not given)	13.6	-7.8	79.6*	-7.9	-25.3	-2.5	7.7	10.4	-2.6	1.5	-1.2
CC(=O)c1ccc(NC(=O)Oc2ccccc2)cc1	10.1	-5.4	5.2	5.6	-16.7	-4.4	.	.	.	.	.
Cc1ccc2[nH]c(O)c(N=Nc3ccccc3[N+](=O)[O-])c2c1	22.9	-0.9	.	.	.	.	.	.	.	.	.
O=C(Nc1cccnc1)c1cc(-c2ccc(Br)cc2)on1	15.0	25.0	83.9*	8.4	29.3	36.3	18.6	18.7	30.6	30.2	4.7
Cc1nn(-c2ccccc2)c(Cl)c1/C=N/NC(=O)c1ccnn1C	5.1	13.0	94.1*	.	94.0*	86.5*	59.3*	80.8*	97.3*	92.4*	54.8*
O=c1ccnc(S/C=C/c2ccccc2)[nH]1	8.9	7.5	-1.9	33.7	82.6*	71.3*	78.1*	73.4*	88.8*	87.1*	75.6*
COc1ccc(S(=O)(=O)NCCC(C)C)cc1OC	-4.3	-4.2	88.4*	-25.5	-5.4	-8.1	14.2	12.8	9.0	1.8	2.8
Cc1ccc(CN2CCN(Cc3cnc(N4CCOCC4)s3)CC2CCO)cc1 (stereo not given)	15.7	-3.0	-9.0	6.6	-3.5	-5.0	.	.	.	.	.
COCCCNC(=O)c1cc2c(s1)CS(=O)(=O)C2	7.3	-7.0	1.6	-18.6	6.5	2.3	.	.	.	.	.
Clc1ccccc1-c1nc(-c2ccc(Br)o2)no1	2.8	9.6	82.5*	.	86.3*	83.1*	-2.7	84.8*	96.6*	68.4*	73.4*
O=C1CCCC[C@@H](O)[C@H](O)C[C@H](c2ccccc2)O1	21.1	-13.6	.	.	.	.	.	.	.	.	.
COCCCn1cc(CN2CC(N3CCN(CCO)CC3)CS2(=O)=O)nn1 (stereo not given)	12.7	5.7	.	.	.	.	.	.	.	.	.
O=C(Oc1c(CN2CCOCC2)cc(Cl)c2cccnc12)c1ccccc1	6.0	37.4	3.9	.	-1.0	0.6	.	.	.	.	.
Cc1ccnc(NC(=O)c2sc3ccccc3c2Cl)c1	-2.5	91.7*	89.3*	76.5*	71.0*	57.4*	42.2	37.4	15.6	55.2*	6.3
Fc1ccc2nc(Nc3nc4cc5c(cc4s3)OCCO5)sc2c1	-430.7	25.5	35.1	21.0	71.0*	51.8*	-6.2	16.6	19.2	6.9	-1.8
FC(F)Oc1ccc(C2N=C(c3ccccc3)NO2)cc1 (stereo not given)	-19.7	1.8	1.7	.	61.9*	53.7*	17.0	28.1	23.7	17.9	13.8
O=C1C(Nc2cccc(O)c2)=C(N2CCCCC2)C(=O)c2ccccc21	76.2*	35.8	41.1	5.8	81.1*	63.3*	56.6*	77.0*	44.8	94.5*	-1.0
O=c1cc(-c2ccco2)oc2c1ccc1ccccc12	i	6.6	0.9	10.2	-2.2	13.0	.	.	.	.	.
Cc1ccc(-c2csc(NC(=O)c3ccccc3F)c2C(=O)O)cc1	-20.4	-3.0	38.9	.	82.4*	80.0*	7.5	85.3*	93.2*	83.6*	59.3*
Cc1c(C(=O)Nc2nc3ccccc3[nH]2)oc2ccccc12	-156.0	41.8	56.5*	16.4	69.5*	37.6	-26.9	60.0*	89.3*	65.2*	6.6
C[C@H](CO)N1C[C@H](C)[C@@H](CN(C)S(C)(=O)=O)Oc2ccc(NC(=O)c3ccncc3)cc2C1=O	5.2	-14.8	1.0	.	-2.7	1.9	.	.	.	.	.
